# Bioassay records as filed in PubChem BioAssay.
# DT40 TDP1 no CPT: qHTS for Inhibitors of human tyrosyl-DNA phosphodiesterase 1 (TDP1): qHTS in cells in absence of CPT; DT40 Tdp1-/- hTDP1 cells, no CPT, ATP luminescence, 48 h; Potency, µM (doses to about 46.2 µM), for inactives: top-dose activity change, negative = growth inhibition, actives largely listed as inhibitors; 420,000 compounds, 15% hits; note: potency is the fitted concentration of half-maximal effect; % is set by controls: 0 for no effect and ±100 for the full control effect; nearly all actives have a fitted effect of over 55% in size
#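 A cellular qHTS used chicken DT40 cells lacking endogenous Tdp1 but carrying stably transfected human TDP1. Compounds were applied without camptothecin, and cell growth kinetics were judged by ATP-dependent luminescence after ≥48 hr.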
# SW480 rereplic: DNA re-replication induction in SW480 cells | Potency, µM (doses to about 46.1 µM), for the others: top-dose re-replication activation, usual class: activators | SW480 DNA re-replication, Hoechst DNA content imaging, 48 h | 340,000 compounds, 1.8% hits; note: potency is the fitted concentration of half-maximal effect; % of control where 0% means no effect; nearly all actives have a fitted effect of over 55% in size
#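 Per well, 250 cells were exposed to pinned compound for 48 hr. Nuclear DNA was visualised with Hoechst (40 min, 37 C) and total object intensity recorded by fluorescence scanning.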
# DT40 TDP1 CPT: DT40-hTDP1 cell growth loss with CPT; chicken DT40 Tdp1-/-;hTDP1 cells + 20 nM CPT, ATP luminescence, 48 h; Potency, µM (series often up to 46.2 µM), inactives show at the highest dose activity change, negative = growth inhibition, actives largely listed as inhibitors; 420,000 compounds, 12% hits; AID 686979; note: potency is the fitted concentration of half-maximal effect; % is set by controls: 0 for no effect and ±100 for the full control effect; nearly all actives have a fitted effect of over 55% in size
#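 Chicken DT40 Tdp1-/- cells stably complemented with human TDP1 were seeded at 400 cells/well in medium containing 20 nM camptothecin, exposed to pin-transferred compounds, and grown at 37 °C for at least 48 hr. Viability was read as ATP luminescence.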
# Chronic BCR inh: inhibitors of chronic active B-cell receptor signaling; ABC-DLBCL IkBa-CBG/CBR reporter, luminescence ratio, 4 h; Potency, µM (top dose mostly 46.1 µM), for the others: at the highest dose activity change, negative = inhibition, actives largely listed as inhibitors; 340,000 compounds, 0.05% hits; AID 493014; active = well fitted inhibition curve with a large enough effect in the signal ratio, with a control signal flat, not every such curve was filed as active; inconclusive = small, poorly fitted or top-dose-only effect, or effect the other way, or a change in a side signal; the % refers to the signal ratio;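 note: potency is the fitted concentration of half-maximal effect; plate controls were basal doxycycline-induced cells for no effect and cells given 10 µM MG132 for full effect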
#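 TMD8 human ABC-DLBCL cells with doxycycline-inducible IκBα–green luciferase fusion and unfused red luciferase, in 0.5% FBS medium; compounds up to 46 uM, 4 h at 37C. Green/red luminescence ratio, filter-overlap corrected, fitted to concentration-response curves.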
# MCF10A rereplic: DNA re-replication induction in MCF 10a cells; MCF 10A DNA re-replication, Hoechst nuclear intensity, 48 h; 350,000 compounds, 2.9% hits; Potency, µM (doses to about 46.1 µM), inactives show at the top dose activity, positive = re-replication, actives largely listed as activators; note: potency is the fitted concentration of half-maximal effect; % of control where 0% means no effect; nearly all actives have a fitted effect of over 50% in size
# IL-1B inflam inh: blocks inflammasome-driven IL-1 beta release; THP-1 LPS/ATP IL-1B secretion, AlphaLISA, 16 h; stronger effect = lower value; activity change, % at 57.5 µM; 360,000 compounds, 4.7% hits; AID 743279; in the data active = activity change below about -50%; inconclusive = mostly about -30% to -49%; note: % is set by controls: 0 for no effect and ±100 for the full control effect
#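 THP-1 cells pretreated 1 hr with compounds (up to 57.5 uM final), then stimulated with LPS (250 ng/mL final) plus ATP (1.25 mM final); secreted IL-1B measured by AlphaLISA after 16 hr, decreased signal indicating inhibition.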
# An asterisk follows results filed as active; ? = inconclusive; · = no result given; [ ] = remark or other dose. Shown are actives, neighbours in structure and some others; about 19% of the full set was active somewhere. Unless noted, calls come from the whole dose curve; as a rule, active = well fitted curve in the direction sought with a large enough effect; inconclusive = small, poorly fitted or top-dose-only effect, or another doubt; inactive = no such curve, though single readings can be large; an effect the other way counts as inactive or inconclusive.
SMILES,DT40 TDP1 no CPT,SW480 rereplic,DT40 TDP1 CPT,Chronic BCR inh,MCF10A rereplic,IL-1B inflam inh
CC1=NN(c2ccccc2)C(=O)C1C(=S)SC1CC(=O)NC1=O (stereo not given),29µM*,·,?,·,·,14
CCOc1ccc(NS(=O)(=O)c2ccc3[nH]c4c(c3c2)CCCC4)cc1,?,·,-23%,·,·,·
C#CCOCCOCCOCCNc1nc(N2CCN(C(=O)CCCCCCCCCCNC(=O)Cn3cc(CCCCCN)nn3)CC2)nc(N2CCN(C(=O)CCCCCCCCCCNC(=O)[C@H](CO)n3cc(CCCCCN)nn3)CC2)n1,?,-12%,?,?,3%,-71*
COc1ccc(NC(=O)C2(C)CCCN2C(=O)C(C)C)cc1OC (stereo not given),-2%,·,-13%,·,·,79
COc1ccc(OC)c(CNc2ncnc3onc(-c4ccc(Cl)cc4)c23)c1,2.9µM*,·,2.6µM*,·,·,·
Nc1nnc(COc2ccc(Br)cc2Br)s1,-2%,-2%,-4%,?,-4%,-5
N#CC1=C(N)OC2=C(CN(Cc3ccccc3)C/C2=C\c2cccnc2)C1c1cccnc1 (stereo not given),?,-1%,?,?,9%,-8
CCCS(=O)(=O)c1nc(S(=O)(=O)c2ccc(C)cc2)c(NCc2ccccc2Cl)s1,-28%,·,-30%,·,·,·
CC(C)(C)c1ccc(C(=O)NCC(c2cccs2)S(=O)(=O)c2ccccc2)cc1 (stereo not given),15µM*,·,16µM*,-12%,·,·
COc1cc(Cl)c(C)cc1NC(=O)CCc1c(C)nc2cc(-c3cccc(F)c3)nn2c1C,6%,·,2%,·,·,·
Cn1c(O)c(C2=c3ccccc3=NC2=O)[nH]c1=S,-23%,-7%,-20%,2%,0%,10
CCc1ccc(S(=O)(=O)NCc2nc(N3CCCC3)c3cccc(C)c3n2)cc1,?,·,7%[9.04 µM],·,·,·
CCCN(CCC)CC(O)Cn1cc(/C=C/C(=O)c2ccc(Br)cc2)c2ccccc21 (stereo not given),4.6µM*,·,3.3µM*,·,·,·
Clc1ccc(OCc2nn3c(C4CCCCC4)nnc3s2)cc1,21µM*,4%,21µM*,?,-7%,-9
Cc1cc(=O)n(CCO)c(O)c1C#N,-13%,-4%,-2%,4%,2%,16
CCN(Cc1ccccc1)C(=O)CN1C(=O)COc2ccc(S(=O)(=O)N3CCOCC3)cc21,-26%,·,?,·,·,·
COc1cc2ccc(C=O)cc2cc1OC,14%,·,16%,·,·,-26
COc1ccc2c(c1)OCC(Cc1ccc(OC)c(OC(C)=O)c1)C2=O (stereo not given),0.65µM*,·,0.65µM*,·,·,·
Cc1ccc(NCc2nnc(SCC(=O)c3ccccc3)n2Cc2ccco2)c(C)c1,16µM*,5%,?,4%,27%,-11
CC(=O)C(C)n1c(CN(C)Cc2ccccc2)nc2c1c(=O)n(C)c(=O)n2C (stereo not given),8.2µM*,3%[1.84 µM],8.2µM*,-14%,-12%,9
Cc1ccc2c(c1)Cc1c(nc(-c3ccc(Cl)cc3)nc1SCC(=O)N1CCCCC1)O2,?,·,-5%,·,·,·
COc1ccc(C(=O)/C=C/Nc2cc(C)on2)c(OC)c1,-15%,-4%,?,9%,?,-9
CCOC(=O)c1ccc2c(c1)N(Cc1ccc(F)cc1Cl)C(=O)c1ccccc1S2,?,·,?,-5%,·,·
COc1ccccc1-c1nnc(-c2ccc(N3CCOCC3)cc2)o1,21µM*,-27%,?,?,0%,?
CN1C(=O)CCS(=O)(=O)C1c1ccc(Cl)c(Cl)c1 (stereo not given),-1%,·,-5%,·,·,3
